Potency data for 1 compound are collected here from PubChem BioAssay AID1645872 (National Center for Advancing Translational Sciences (NCATS), 2021).

The experiment addresses Papain (Carica papaya) (UniProt P00784). The experiment is described as follows: Confirmatory qHTS assay for inhibitors of the protease papain. The settings on record: papain Z-FR-AMC cleavage, fluorescence. The text has this: Principal Investigator: Sam Michael National Center for Advancing Translational Sciences, National Institutes of Health, Rockville, MD Current high-throughput screening (HTS) assay validation is often a manual process, though this can be enhanced by design-of-experiment approaches. An artificial intelligence-driven (AI/ML) assay optimization was developed as part of the NCATS A Specialized Platform for Innovative Research Exploration (ASPIRE) Initiative to accelerate preclinical drug discovery. We describe the development of an autonomous Cloud-based computational driven assay optimization system using the Kebotix adaptive optimization algorithm. […]
PROTOCOL TABLE SEQUENCE No. (e.g., 1, 2, 3, etc.); PARAMETER (e.g., Cells, Incubation, Reagent, etc.); VALUE and DESCRIPTION. 1; Reagent; 3 uL; 4/3x Enzyme solution (working concentration of 5 nM) or 3 uL buffer 2; Compounds; 17 nL; library compounds and controls (working concentration of 169 nM - […]) 3; Time; 15 min; room temperature incubation 4; Reagent; 1 uL; 4x 2 uM Z-FR-AMC substrate 5; Centrifugation; 1000 rpm; 15 sec centrigure 6; Detection; Fluorescence Read 1; ViewLux plate reader 7; Time; 10 min; room temperature incubation 8; Detection; Fluorescence Read 2; ViewLux plate reader NOTES (numbers refer to Sequence numbers above; values are from representative experiments) 1; Dispense 3 uL of [4/3x] […]

Records with an inconclusive call do not appear. The source made the active and inactive calls. Calls follow the shape of the dose curve; as a rule, active = well fitted inhibition curve with a large enough effect; inconclusive = small, poorly fitted or top-dose-only effect; inactive = flat fitted curve, though single readings scatter.

Chain of Papain (Carica papaya) (P00784 whole entry, looked up): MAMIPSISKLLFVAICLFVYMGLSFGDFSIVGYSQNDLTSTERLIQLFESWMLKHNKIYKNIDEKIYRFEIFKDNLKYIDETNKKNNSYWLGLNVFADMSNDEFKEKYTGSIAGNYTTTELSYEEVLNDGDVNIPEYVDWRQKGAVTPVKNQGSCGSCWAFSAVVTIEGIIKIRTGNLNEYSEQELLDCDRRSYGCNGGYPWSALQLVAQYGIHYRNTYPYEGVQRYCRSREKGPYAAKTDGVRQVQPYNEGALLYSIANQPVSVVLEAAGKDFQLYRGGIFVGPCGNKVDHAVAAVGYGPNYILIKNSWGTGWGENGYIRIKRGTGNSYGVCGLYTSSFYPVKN

On to `Cc1ccc(S(=O)(=O)N[C@@H](CCCCN)C(=O)CCl)cc1`, for which the Potency was 0.647 µM (active).
